Bioassay records as filed in PubChem BioAssay.
HEK cytotox: Cytotoxic Profiling in HEK 293 Cell Line of Diverse Libraries Using Quantitative High-Throughput Screening | HEK 293 viability, ATP luminescence (CellTiter-Glo), 48-72 h | 94,000 compounds, 6.6% hits | Potency, µM (top dose mostly 115 µM), for the others: at the highest dose activity change, negative = cytotoxicity, usual class: inhibitors; note: nearly all actives have a fitted effect of over 60% in size
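CellTiter-Glo luminescence (cellular ATP) was read after 48 or 72 hr of compound exposure at 37 degree Celsius. Cells were HEK 293 plated at 250 cells/well.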
hNpr1 antagonist: Natriuretic polypeptide receptor (hNpr1) antagonism - Primary qHTS. Atrial natriuretic peptide receptor 1 (Homo sapiens), P16066. HEK293 hNpr1 GloSensor cGMP, ANP-stimulated luminescence. Potency, µM (highest dose often 46.3 µM), inactives show top-dose activity change, negative = inhibition, most hits filed as inhibitors. 76,000 compounds, 1.6% hits; calls by dose curve; note: nearly all actives have a fitted effect of over 60% in size
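HEK293 cells stably expressing human Npr1 and cGMP GloSensor pGS-40F, loaded 2 h with 2% GloSensor reagent, given compound 30 min at room temperature. Luminescence read before and 20 min after 0.1 nM hNppA.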
Luciferase inh: Firefly luciferase inhibition profiling of diverse chemical library using quantitative high-throughput screening. Luciferin 4-monooxygenase (Photinus pyralis), P08659. purified P. pyralis luciferase, luminescence, biochemical. Potency, µM (highest dose often 115 µM), usual class: inhibitors. 76,000 compounds, 2.5% hits. AID 1347043, 2019; note: nearly all actives have a fitted effect of over 65% in size
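Luminescence read by CCD imaging after purified firefly luciferase (10nM final) was added to substrate buffer holding 10uM D-luciferin and 10uM ATP, pH 7.5, pre-dosed with compound.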
3T3 cytotox: Cytotoxic Profiling in NIH 3T3 Cell Line of Diverse Libraries Using Quantitative High-Throughput Screening; NIH 3T3 viability, CellTiter-Glo ATP luminescence, 48-72 h; Potency, µM (highest dose often 96.7 µM), inactives show at the highest dose activity change, negative = cytotoxicity, hits mostly inhibitors; 94,000 compounds, 4.3% hits; AID 1345082, 2018; note: nearly all actives have a fitted effect of over 55% in size
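Viability of NIH 3T3 cells after 48 or 72 hr compound treatment at 37 °C was assessed by CellTiter-Glo, with luminescence imaged following a 10 min room-temperature step.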
Starred values were filed as active, the others as inactive; i = inactive; ? = inconclusive; · = not tested or not shown; [ ] = another dose, or the depositor's remark. In the library only some 11% were active in any assay of this set; here they are far more common. Unless noted, calls come from the whole dose curve; as a rule, active = well fitted curve in the direction sought with a large enough effect; inconclusive = small, poorly fitted or top-dose-only effect, or another doubt; inactive = no such curve, though single readings can be large; an effect the other way counts as inactive or inconclusive. % is set by controls: 0 for no effect and ±100 for the full control effect; potency is the fitted concentration of half-maximal effect.

SMILES	HEK cytotox	hNpr1 antagonist	Luciferase inh	3T3 cytotox
Cc1ccc(NC(=O)C2N(C(C)C)C(=O)C23CCCCC3)cc1 (stereo not given)	?	4.5%	i	-22.4%
COC(=O)CNC(=O)c1cc(-c2ccc(Cl)nc2)c2cnn(C)c2n1	-32.3%	·	·	?
Cn1cccc1CN1CCCC2(CC(Cc3ccccc3)=NO2)C1 (stereo not given)	?	-4.9%[70.6 µM]	i	?
CCS(=O)(=O)c1ccc2oc([C@H]3CCN(Cc4ccc(OC)cc4)C3)nc2c1	63.1µM*	?	i	?
COc1cccc(N2C(=O)NC(=NC3CCCCC3)C23CCN(C(=O)c2ccccc2)CC3)c1	-3.6%	·	·	31.6µM*
CCc1ccc(NC(=O)c2cc(-c3ccc[nH]3)n[nH]2)cc1	?	7.4%	3.16µM*	-16.9%
COCCOc1ccc(-c2noc([C@@H]3CCCN3Cc3c[nH]c4ccccc34)n2)cn1	?	-9.2%[70.6 µM]	i	-22.9%[138 µM]
COc1ccc(C(=O)N2CCC(N3CC4CC(C3)[C@H]3CCCC(=O)N3C4)CC2)cc1F (stereo not given in full)	7.0%	-2.7%	i	4.5%
CCc1nn(-c2ccc(OC)cc2)c(Oc2ccccc2F)c1CCC(=O)N1CCSCC1	31.6µM*	-10.5%	i	44.7µM*
O=C(C1CCCN1C(=O)NC1CCCC1)N1CCC(N2Cc3ccccc3C2=O)CC1 (stereo not given)	1.6%	·	·	-11.0%
Cc1cc2cc(-c3c(C)noc3C)nc(Nc3ccccc3)c2o1	?	-7.8%[70.6 µM]	i	31.6µM*
CN[C@H](C(=O)N[C@H]1C[C@@](O)(C(=O)N[C@H](CC(C)C)C(N)=O)C[C@@H](O)[C@@H]1O)C(C)C	-7.5%[172 µM]	-0.9%[70.6 µM]	i	-23.0%[174 µM]
Cc1ccc(S(=O)(=O)N2CCCC(Cn3c(C4CC4)nc4cccnc43)C2)c(C)c1 (stereo not given)	35.5µM*	-24.1%	i	?
Cn1cccc1-c1noc(C2CCN(C(=O)NC(C)(C)C)CC2)n1	?	·	·	-37.3%
CC1CCCN(C(=O)Cc2cccn2-c2ccc(F)cc2)C1 (stereo not given)	?	-3.3%	i	-7.7%
CSc1ccc(-c2ccc3c(c2)C(=O)N2CCN(C(=O)CC(C)(C)C)C[C@@H]2C(=O)N3)cc1	35.5µM*	-20.4%	i	?
COC1CCC(C(=O)N2CC(COc3ccccc3)C3(C2)CN(c2ccccc2)C3)CC1 (stereo not given)	89.1µM*	-9.0%[70.6 µM]	i	89.1µM*
CNC(=O)c1cc(C2CC2)nc2c1c(C1CCCN1C(=O)c1ccccc1F)nn2C (stereo not given)	-20.8%	·	·	-26.6%
Cc1nn2c(c1-c1ccnn1C(C)C)N(Cc1ccc(O)cc1)CCC2	?	-7.0%[70.6 µM]	i	?
O=C(C1CCCCN1Cc1ccc(-c2cccs2)cc1)N1CCN(Cc2ccccc2)CC1 (stereo not given)	?	·	·	31.6µM*
COCCNC(=O)CCc1nc(C2CCCN2C(=O)c2ccccc2)no1 (stereo not given)	-0.5%	·	·	-12.0%
CCc1ccc(S(=O)(=O)c2nnn3c2nc(NC2CCCC2)c2ccccc23)cc1	-10.4%	·	·	-14.6%
CCOC(=O)C1(Cc2ccccc2C)CCCN(Cc2nccn2CC)C1 (stereo not given)	?	-12.2%	i	?
O=C(NCCc1ccc(Cl)cc1)C1CCN(C(=O)c2ccc(-c3cccs3)cc2)CC1	44.7µM*	·	·	?
Cc1ccc(-c2cn3c(n2)CO[C@@H](CNC2CCCC2)C3)cc1	100µM*	3.3%[70.6 µM]	63.1µM*	100µM*
SMILES	HEK cytotox	hNpr1 antagonist	Luciferase inh	3T3 cytotox
Cc1cc(C)cc(-c2ccc(CN3CCCC(NC(=O)C4CC4)C3)cc2)c1 (stereo not given)	-18.3%	·	·	-15.3%
Cn1cc(-c2cnc3[nH]cc(CC(=O)N4CCCC4)c3c2)cn1	-29.0%[172 µM]	9.0%[70.6 µM]	i	31.6µM*
CCc1noc(-c2cn(C3CCCN(C(=O)c4ccc(OC(F)(F)F)cc4)C3)nn2)n1 (stereo not given)	-23.2%	-9.7%	i	-36.6%
CCOC(=O)N1CCC(NC2CC(=O)N(CCc3ccc(OC)cc3)C2)CC1 (stereo not given)	-15.7%	0.0%	i	-16.9%
O=c1[nH]c(C2CCCN(Cc3ccc(C(F)(F)F)cc3)C2)nn1-c1ccc(Cl)cc1 (stereo not given)	0.0%	-14.5%	i	-30.8%
COc1ncccc1CNC[C@H]1Cn2c(-c3ccc(F)cc3)cnc2CO1	-18.9%[172 µM]	-16.6%[70.6 µM]	i	-29.8%[138 µM]
Cc1noc(C)c1-c1cc2cc(CN(C)C)oc2c(NCc2cccc(F)c2)n1	?	-2.1%[70.6 µM]	i	?
O=C(NCC1CC1)C1CCN(c2nccc(Nc3ccccc3Cl)n2)CC1	31.6µM*	·	·	31.6µM*
COc1cccc(NC(=O)c2ccc3c(c2)NC(C)(CNc2ccccc2)CO3)c1 (stereo not given)	39.8µM*	?	?	28.2µM*
O=C1NCc2ccccc2CC12CCN(Cc1ccc(-c3ccccc3)cc1)CC2	31.6µM*	·	·	25.1µM*
N#Cc1cccc(-c2c(C(=O)NCc3cccs3)nc3sccn23)c1	-16.9%	·	·	-26.1%
COC(=O)CNC(=O)c1cccc(-c2ccc(OC)nn2)c1	i	·	·	-7.8%[138 µM]
Cc1cnc(-c2ccccc2)n1C1CCCN(C(=O)COc2ccc(F)cc2)C1 (stereo not given)	?	-3.0%	i	-18.1%
Cc1nc(C)c(C(=O)N2CCC3(CC2)CC(N2CCOCC2)CCO3)s1 (stereo not given)	7.3%	2.0%	i	i
COc1cccc(-c2cc3c(=O)n(CCNC(=O)COc4ccccc4)ccn3n2)c1	-23.3%	-23.0%	25.1µM*	-20.2%
OCc1cccc(-c2ccc3ncc(Nc4cccc(F)c4)n3n2)c1	56.2µM*	-24.3%[70.6 µM]	i	28.2µM*
Cc1nc(CN2CC3(CCN(C)C3)c3cc(C(=O)NCc4cccs4)ccc32)cs1 (stereo not given)	?	-4.5%[70.6 µM]	i	79.4µM*
c1ccc(-c2cn3c(n2)CO[C@@H](CNCC2CCCCC2)C3)cc1	100µM*	-2.3%[70.6 µM]	i	100µM*
Cn1cc(-c2cnc3[nH]cc(CC(=O)NCc4ccncc4)c3c2)cn1	-10.0%[172 µM]	0.2%[70.6 µM]	i	?
Cc1ccc([S+](=O)([O-])NC2CCN(Cc3cccc(-c4ccc(F)c(F)c4)c3)CC2)cc1	22.4µM*	·	·	15.8µM*
